Structures are written as SMILES. Where “and” joins values, the source holds several entries; their conditions need not be identical. Equal values may be shown once. Hit rate of the full screen: of about 420,000 compounds, about 50,000 (12%) were called active. A call without a number means that no potency is given here. Inconclusive results (about 26%) are left out. This is one part of a sample in which actives are shown more often than they occur. Calls come from the whole dose curve; as a rule, active = well fitted inhibition curve with a large enough effect; inconclusive = small, poorly fitted or top-dose-only effect; inactive = flat fitted curve, though single readings scatter. Where a structure was tested more than once in an assay, its records may differ in their call.
Potency is the fitted concentration of half-maximal effect.

This assay is described as follows: qHTS for Inhibitors of human tyrosyl-DNA phosphodiesterase 1 (TDP1): qHTS in cells in presence of CPT. Note: nearly all actives have a fitted effect of over 55% in size. As to conditions: chicken DT40 Tdp1-/-;hTDP1 cells + 20 nM CPT, ATP luminescence, 48 h; series mostly up to 46.2 µM. In short, it runs like this: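 Chicken DT40 Tdp1-/- cells stably complemented with human TDP1 were seeded at 400 cells/well in medium containing 20 nM camptothecin, exposed to pin-transferred compounds, and grown at 37 °C for at least 48 hr. Viability was read as ATP luminescence.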
(In general: In qHTS, concentration-response curves come from the screen itself.)
Turning to `COc1ccc(N=Cc2c(O)[nH]c3ccccc23)cc1OC`, the Potency result was “inactive”.

On to `CN1CCCCCC1C(=O)NCCN1Cc2ccccc2OC(c2ccsc2)C1` (configuration not stated), for which the activity change, negative = growth inhibition is 11.9% [at 9.04 µM] (inactive).

For `Cc1cc(C)cc(NS(=O)(=O)Cc2ccccc2)c1`, the Potency entry was “inactive”.

On to `Cc1cc(C(=O)COc2ccccc2Cl)c(C)n1C1CC1`, for which the Potency is 13 µM (active). The same measure, in the same setting: the entry for `N#Cc1c(NC(=O)C2CC(Cl)=CCC2C(=O)O)sc2c1CCCCC2` (configuration not stated) is “inactive”; for `O=C(NCC(=O)N1CCN(c2ccccc2F)CC1)c1cccs1` it is “inactive”. Turning to `Cc1ccc(C(=O)Nc2c(-c3ccccc3)[nH][nH]c2=O)cc1`, the Potency entry is “inactive”. Turning to `CCOc1ccc(CC(=O)NCCc2csc3nc(-c4ccccc4F)nn23)cc1`, the Potency entry was “inactive”.

On to `COc1ccccc1OCCCC(=O)Nc1ccc2c(c1)OCCO2`, for which the Potency result is “inactive”.

On to `O=C(CNS(=O)(=O)c1ccc2ccccc2c1)Nc1ccc(F)c(F)c1F`, for which the Potency entry was “inactive”.

Regarding `CS(=O)(=O)c1cccc(-c2ccc3nncn3c2)c1`, the Potency result was “inactive”. As to `N#CCCN(C(=S)Nc1ccc(Cl)c(Cl)c1)C1CCCCC1`, the Potency result was “inactive”. Regarding `CC(=O)c1cc2c(cc1NC(=O)Cn1nc(-c3ccc(F)cc3)ccc1=O)OCO2`, the Potency entry is “inactive”. On to `CO/N=C(\C(=O)N[C@@H]1C(=O)N2C(C(=O)O)=C(C[N+]3(C)CCCC3)CS[C@H]12)c1csc(N)n1`, for which the Potency entry was “inactive”. Consider `O=C(Nc1ccc(Cl)cc1)c1cc2nc(C3CC3)cc(C(F)(F)F)n2n1`, for which the Potency entry is “inactive”. Turning to `Cc1ccc(NC(=O)C(C)OC(=O)C2CC3CCCC(C2)C3=O)cc1S(=O)(=O)N1CCOCC1` (configuration not stated), the Potency result was “inactive”. Turning to `Cn1cc(CCC(=O)N2CCCC(C(=O)c3ccc(C(C)(C)C)cc3)C2)cn1` (configuration not stated), the Potency was 25.9 µM (active). As for `CC1CCC2(CC1)NC(=O)N(CC(=O)c1cccn1C)C2=O` (configuration not stated), the Potency result is “inactive”. Still for that read-out and setting: the figure for `O=C(c1ccco1)n1nc(-c2ccc(Cl)cc2)nc1NCc1ccccc1` is 18.4 µM (active).

For `Cc1cccc(N2CCN(C(=O)CCn3c(=O)c4cccn4c4cccnc43)CC2C)c1` (configuration not stated), the Potency was 3.66 µM (active). For `C=CCNc1cnn(-c2ccc(C)cc2)c(=O)c1Cl`, the Potency result is “inactive”. Same read-out and setting: with `Cc1ccc(NC(=O)c2cccc(N(C)C)c2)cc1NC(=O)c1ccc(O)cc1` the entry was “inactive and 29.9 µM (active)”; with `CO/N=C(\C(=O)N[C@@H]1C(=O)N2C(C(=O)O)=CCS[C@H]12)c1csc(N)n1`, “inactive”.

In the case of `CC(C)=CCC/C(C)=C/CC/C(C)=C/CC/C(C)=C/CO`, the Potency result is “inactive”.

Take `O=C(NCCCn1ccnc1)C(=O)c1cn(CC(=O)N2CCCCCC2)c2ccccc12`: the Potency entry was “inactive”. Still for that read-out and setting: with `O=C(c1cn2ccccc2n1)N1CCc2c([nH]c3ccccc23)C1c1ccccn1` (configuration not stated) the entry was “inactive”; with `CCOC(=O)CNC(=O)/C(=C\c1ccc(F)cc1)NC(=O)c1ccccc1`, “inactive”. Turning to `COc1ccc2c(c1)N(C)/C(=C1/SC(=S)N(NC(C)=O)C1=O)S2`, the Potency entry is “inactive”. Regarding `Cc1cccc(NC(=O)c2ccc([N+](=O)[O-])o2)c1`, the Potency is 16.4 µM (active). For the molecule `O=C(c1ccc(F)cc1)N1CCC(n2nnc3ccccc32)CC1`, the Potency entry is “inactive”.

Consider `NNC(=O)CSc1nnc(-c2ccccc2)n1-c1ccccc1`, for which the Potency result is “inactive”. On the same count and under the same terms, with `Cc1cccc(C(=O)Nc2nnc(S(=O)(=O)N3CCCCCC3)s2)c1` the entry was “inactive”; with `COc1cc(/C=C(\C#N)c2nc3ccccc3[nH]2)ccc1O`, 25.9 µM (active).

In the case of `COc1ccc(-c2nnc(NC(=O)CS(=O)(=O)c3ccc(Cl)cc3)o2)c(OC)c1`, the Potency result is “inactive”. In the case of `CC1CCC(NC(=O)c2ccc(N3CCCC3=O)cc2)CC1` (configuration not stated), the Potency result was “inactive”. With `CCC(C)CN1CCC(CO)(Cc2ccccc2Cl)CC1` (configuration not stated), the Potency result is “inactive”. Regarding `O=C(O)Cc1ccc(NC(=O)Nc2cccc3ccccc23)cc1`, the Potency result was “inactive”. Still for that read-out and setting: the entry for `CCOC(=O)c1sc(NC(=O)CSc2nnc(-c3ccco3)o2)c(C(=O)OCC)c1C` is “inactive”; for `O=C(NCCCN1CCOCC1)c1cnn2c(-c3ccccc3)cc(-c3ccccc3)nc12` it is 18.4 µM (active). Still for that read-out and setting: the entry for `O=C(CSc1nnc2ccccn12)c1ccccc1` is “inactive”; for `COc1ccc(N2CCN(C(=O)c3cn(C)c4ccc(S(=O)(=O)N5CCOCC5)cc4c3=O)CC2)cc1` it is “inactive”. Regarding `CC(C)Oc1ccc(CN2CCC(n3nccc3NC(=O)c3cccnc3)CC2)cc1`, the Potency result is “inactive”.

With `CCCOc1ccc(Cn2c(O)cc(=O)[nH]c2=O)cc1`, the Potency result is “inactive”. On to `COCCN(C(=O)CSCc1ccc(C)cc1)c1c(N)n(CC(C)C)c(=O)[nH]c1=O`, for which the Potency entry was “inactive”. In the case of `Cc1ccccc1Cn1nc(C)c(NC(=O)C(F)(F)F)c1C`, the Potency entry is “inactive”.

In the case of `O=C(Nc1ccccc1C(=O)Nc1ccncc1)c1ccc([N+](=O)[O-])cc1`, the Potency entry was “inactive”. For the molecule `COc1ccc(CCNC(=O)CN2CCC(n3nnc4cc(F)ccc43)CC2)cc1OC`, the Potency entry was “inactive”. Turning to `Cc1cccc[n+]1CC(=O)c1ccccc1`, the Potency entry was “inactive”. Turning to `O=C(Nc1nnc([C@H]2C[C@H](O)[C@@H](CO)O2)s1)c1cccc(Cl)c1`, the Potency entry was “inactive”. Take `COc1ccc(C)cc1Nc1n[n+](-c2ccccc2)c(-c2cccc(Cl)c2Cl)s1`: the Potency was 13 µM (active). As to `O=C(COC(=O)COc1cc(Cl)c(Cl)cc1Cl)NC1CC1`, the Potency result is “inactive”.

For the molecule `COc1ccc(NC(=O)CN(C)C(=O)c2ccc(COc3ccccc3)o2)cc1`, the Potency result is “inactive”. For `NC(=O)COC(=O)c1sc2cc(F)ccc2c1Cl`, the Potency result was “inactive”. For the molecule `COC(=O)c1ccc(COC(=O)c2cnccn2)cc1`, the Potency result was “inactive”. Turning to `Cc1nn(C)c(C)c1S(=O)(=O)N1CCc2ccccc21`, the Potency result is “inactive”.

As for `Cc1ccc2c(c1)N(CC(=O)N1CCCC(C)C1)C(=O)CO2` (configuration not stated), the Potency entry was “inactive”. Regarding `Cc1ccc(S(=O)(=O)N(CC(=O)Nc2ccc(Cl)cc2Cl)c2ccccc2C)cc1`, the Potency was 18.4 µM (active). For the molecule `CN(C)c1ccc2c(=O)[nH][nH]c(=O)c2c1`, the Potency entry is “inactive”. In the case of `CCC(NC(=O)C1CCCC1)c1ccc(C)cc1` (configuration not stated), the Potency entry is “inactive”. For the molecule `Cc1ccc(CNC(=O)c2c(-c3ccccc3)noc2C)cc1`, the Potency result was “inactive”. The same measure, in the same setting: with `CCC(Oc1ccccc1)C(=O)OCC(=O)Nc1c(C)nn(-c2ccccc2)c1C` (configuration not stated) the entry was “inactive”; with `CCc1nc2onc(C)c2c(=O)n1CC(=O)O`, “inactive”.

The values are drawn from PubChem BioAssay AID686979 (National Center for Advancing Translational Sciences (NCATS), 2013).
